According to PubChem BioAssay (NCATS):
Results filed as inconclusive are left out. The source made the active and inactive calls. Unless noted, the call rests on the fitted dose curve; in most records, active means well fitted curve in the direction sought with a large enough effect; inconclusive means small, poorly fitted or top-dose-only effect, or another doubt; inactive means no such curve, though single readings can be large; an effect the other way counts as inactive or inconclusive.

Key:
[1] = NS1 protein of Zika virus - qHTS assay to identify small molecule inhibitors in human HEK 293 cells (AID 1347053);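 further: plate controls were infected untreated cells for no effect and uninfected cells for full effect; nearly all actives have a fitted effect of over 55% in size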
Method in brief: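 HEK 293; 20 h pre-culture, 37 C/5% CO2; cpd 1 h pre-infection; ZIKV MR766, MOI = 0.5, 24 h, 37 C; TR-FRET NS1 readout (two anti-NS1 Abs); norm. to no-virus vs infected.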

[2] = target: T1, Tyrosine-protein phosphatase non-receptor type substrate 1 (Homo sapiens) + Leukocyte surface antigen CD47 (Homo sapiens) (UniProt P78324+Q08722); assay: CD47-SIRPalpha protein protein interaction - LANCE assay qHTS validation (AID 1347057; active means well fitted curve in the direction sought with a large enough effect in the signal ratio, with a control signal flat, not every such curve was filed as active; the % refers to the signal ratio; further: 0% is about no effect)
T1 sequence (P78324 whole entry, looked up): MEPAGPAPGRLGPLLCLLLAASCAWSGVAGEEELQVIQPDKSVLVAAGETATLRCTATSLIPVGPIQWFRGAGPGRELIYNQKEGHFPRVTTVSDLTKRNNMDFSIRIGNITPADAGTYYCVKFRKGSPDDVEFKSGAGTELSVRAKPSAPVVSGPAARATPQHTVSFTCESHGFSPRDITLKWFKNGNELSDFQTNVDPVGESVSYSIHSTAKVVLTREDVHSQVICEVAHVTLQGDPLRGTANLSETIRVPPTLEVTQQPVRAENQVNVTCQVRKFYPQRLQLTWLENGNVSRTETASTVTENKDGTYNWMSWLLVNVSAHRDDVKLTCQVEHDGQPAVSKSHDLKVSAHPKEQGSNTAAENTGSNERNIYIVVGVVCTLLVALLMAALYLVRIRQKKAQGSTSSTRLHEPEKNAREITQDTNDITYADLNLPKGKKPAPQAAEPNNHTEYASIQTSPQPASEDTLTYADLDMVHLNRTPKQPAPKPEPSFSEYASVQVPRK
T1 sequence (Q08722 whole entry, looked up): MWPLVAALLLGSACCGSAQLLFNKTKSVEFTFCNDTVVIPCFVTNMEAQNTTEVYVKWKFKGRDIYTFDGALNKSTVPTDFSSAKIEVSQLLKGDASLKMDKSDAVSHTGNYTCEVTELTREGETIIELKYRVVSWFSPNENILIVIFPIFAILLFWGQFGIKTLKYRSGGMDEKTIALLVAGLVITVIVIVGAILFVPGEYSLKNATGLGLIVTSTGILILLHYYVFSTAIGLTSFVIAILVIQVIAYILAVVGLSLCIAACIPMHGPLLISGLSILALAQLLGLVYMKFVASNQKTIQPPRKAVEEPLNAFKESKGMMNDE
Method in brief: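 First, His-tagged CD47 and Eu-labelled anti-His antibody met the compound for 30 min; next, site-specifically biotinylated SIRPalpha was added for 30 min; finally streptavidin-APC was added before reading the TR-FRET ratio.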

[3] = target: T1, Tyrosine-protein phosphatase non-receptor type substrate 1 (Homo sapiens) + Leukocyte surface antigen CD47 (Homo sapiens); assay: CD47-SIRPalpha protein protein interaction - HTRF assay qHTS validation (AID 1347058; active means well fitted curve in the direction sought with a large enough effect in the signal ratio, not every such curve was filed as active; the % refers to the signal ratio;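 further: recombinant soluble extracellular CD47 with His tag and biotinylated SIRPalpha domains; 0% is about no effect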)
Method in brief: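 TR-FRET read (Ch1/Ch2 ratio) of soluble extracellular CD47 and Avi-biotinylated SIRPalpha domains in PBS pH 7.4 with 0.05% IGEPAL; 7-point compound titration. Sequential 30 min room-temperature steps; non-biotinylated SIRPalpha as control inhibitor.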

[4] = target: T1, Tyrosine-protein phosphatase non-receptor type substrate 1 (Homo sapiens) + Leukocyte surface antigen CD47 (Homo sapiens); assay: CD47-SIRPalpha protein protein interaction - Alpha assay qHTS validation (AID 1347059);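 further: bead proximity luminescence from CD47 binding SIRPalpha after compound preincubation with SIRPalpha; on the % scale 0 is the no-effect control and ±100 the full control effect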
Method in brief: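 Binding is measured by AlphaScreen proximity: Ni-NTA acceptor beads capture His-CD47, streptavidin donor beads capture biotin-SIRPalpha. Each of three additions (SIRPalpha with compound, CD47, beads) incubates 30 min at room temperature protected from light.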

[5] = target: Parathyroid hormone/parathyroid hormone-related peptide receptor (Homo sapiens) (UniProt Q03431); assay: qHTS for PTHR1 Agonists: Optimization Screen against the NCGC LOPAC library (AID 1347079);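 further: GloSensor cAMP luminescence in HEK-293 GP2 cells expressing human PTHR1 with IBMX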; further: potency means the concentration at half of the fitted maximal effect
Parathyroid hormone/parathyroid hormone-related peptide receptor (Homo sapiens), sequence (Q03431 whole entry, looked up): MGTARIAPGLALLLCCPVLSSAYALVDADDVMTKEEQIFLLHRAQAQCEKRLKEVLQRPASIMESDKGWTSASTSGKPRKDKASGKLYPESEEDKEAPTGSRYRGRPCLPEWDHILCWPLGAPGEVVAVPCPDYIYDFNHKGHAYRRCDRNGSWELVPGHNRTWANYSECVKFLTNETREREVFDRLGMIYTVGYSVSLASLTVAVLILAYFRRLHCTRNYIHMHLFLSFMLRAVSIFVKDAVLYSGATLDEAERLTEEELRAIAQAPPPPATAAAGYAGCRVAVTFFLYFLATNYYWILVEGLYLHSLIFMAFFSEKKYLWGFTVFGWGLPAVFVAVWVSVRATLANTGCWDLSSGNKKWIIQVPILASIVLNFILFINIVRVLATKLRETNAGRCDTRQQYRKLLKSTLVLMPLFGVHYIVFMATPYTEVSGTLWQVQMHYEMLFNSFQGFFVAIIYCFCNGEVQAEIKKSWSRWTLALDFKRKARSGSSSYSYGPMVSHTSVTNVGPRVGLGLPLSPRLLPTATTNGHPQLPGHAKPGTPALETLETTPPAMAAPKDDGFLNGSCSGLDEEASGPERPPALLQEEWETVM
Method in brief: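 Agonist readout: GloSensor cAMP luminescence, read after 15 min at room temperature. HEK-293-derived GP2 line carries PTHR1; compounds tested as a titration for 1 hr at 37C in presence of IBMX. M-PTH (1-15) served as control.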

[6] = target: N-terminal Xaa-Pro-Lys N-methyltransferase 1 (Homo sapiens) (UniProt Q9BV86); assay: qHTS Assay for Inhibitors of N-terminal methyltransferase 1 (NTMT1): LOPAC validation of the NTMT1 SAHH-coupled ThioGlo3 Assay (AID 1347143);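 further: SAH from peptide methylation measured as thiol fluorescence via SAHH coupling and ThioGlo3; nearly all actives have a fitted effect of over 70% in size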; further: potency means the concentration at half of the fitted maximal effect
N-terminal Xaa-Pro-Lys N-methyltransferase 1 (Homo sapiens), sequence (Q9BV86 whole entry, looked up): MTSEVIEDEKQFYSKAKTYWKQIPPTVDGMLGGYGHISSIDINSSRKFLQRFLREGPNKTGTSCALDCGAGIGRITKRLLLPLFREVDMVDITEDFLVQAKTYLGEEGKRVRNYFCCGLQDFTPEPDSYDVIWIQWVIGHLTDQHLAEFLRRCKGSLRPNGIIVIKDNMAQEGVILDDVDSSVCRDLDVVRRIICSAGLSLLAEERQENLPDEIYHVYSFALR
Method in brief: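 Inhibition of NTMT1 methylation of peptide SPKRIA is followed by converting SAH with SAHH and labelling the released thiol with ThioGlo3. Plates are read at 340/450nm before and 30 min after reagent addition, both at room temperature.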

[7] = target: Lysine-specific demethylase 5B (Homo sapiens) (UniProt Q9UGL1); assay: Optimization screen for KDM5B Histone Demethylases FDH coupled qHTS against the LOPAC library (AID 1347166); details: KDM5B demethylation, FDH-coupled NADH fluorescence (FDH is formaldehyde dehydrogenase); at 57.5 µM (top of the series); further: 0% is about no effect
Lysine-specific demethylase 5B (Homo sapiens), sequence (Q9UGL1 whole entry, looked up): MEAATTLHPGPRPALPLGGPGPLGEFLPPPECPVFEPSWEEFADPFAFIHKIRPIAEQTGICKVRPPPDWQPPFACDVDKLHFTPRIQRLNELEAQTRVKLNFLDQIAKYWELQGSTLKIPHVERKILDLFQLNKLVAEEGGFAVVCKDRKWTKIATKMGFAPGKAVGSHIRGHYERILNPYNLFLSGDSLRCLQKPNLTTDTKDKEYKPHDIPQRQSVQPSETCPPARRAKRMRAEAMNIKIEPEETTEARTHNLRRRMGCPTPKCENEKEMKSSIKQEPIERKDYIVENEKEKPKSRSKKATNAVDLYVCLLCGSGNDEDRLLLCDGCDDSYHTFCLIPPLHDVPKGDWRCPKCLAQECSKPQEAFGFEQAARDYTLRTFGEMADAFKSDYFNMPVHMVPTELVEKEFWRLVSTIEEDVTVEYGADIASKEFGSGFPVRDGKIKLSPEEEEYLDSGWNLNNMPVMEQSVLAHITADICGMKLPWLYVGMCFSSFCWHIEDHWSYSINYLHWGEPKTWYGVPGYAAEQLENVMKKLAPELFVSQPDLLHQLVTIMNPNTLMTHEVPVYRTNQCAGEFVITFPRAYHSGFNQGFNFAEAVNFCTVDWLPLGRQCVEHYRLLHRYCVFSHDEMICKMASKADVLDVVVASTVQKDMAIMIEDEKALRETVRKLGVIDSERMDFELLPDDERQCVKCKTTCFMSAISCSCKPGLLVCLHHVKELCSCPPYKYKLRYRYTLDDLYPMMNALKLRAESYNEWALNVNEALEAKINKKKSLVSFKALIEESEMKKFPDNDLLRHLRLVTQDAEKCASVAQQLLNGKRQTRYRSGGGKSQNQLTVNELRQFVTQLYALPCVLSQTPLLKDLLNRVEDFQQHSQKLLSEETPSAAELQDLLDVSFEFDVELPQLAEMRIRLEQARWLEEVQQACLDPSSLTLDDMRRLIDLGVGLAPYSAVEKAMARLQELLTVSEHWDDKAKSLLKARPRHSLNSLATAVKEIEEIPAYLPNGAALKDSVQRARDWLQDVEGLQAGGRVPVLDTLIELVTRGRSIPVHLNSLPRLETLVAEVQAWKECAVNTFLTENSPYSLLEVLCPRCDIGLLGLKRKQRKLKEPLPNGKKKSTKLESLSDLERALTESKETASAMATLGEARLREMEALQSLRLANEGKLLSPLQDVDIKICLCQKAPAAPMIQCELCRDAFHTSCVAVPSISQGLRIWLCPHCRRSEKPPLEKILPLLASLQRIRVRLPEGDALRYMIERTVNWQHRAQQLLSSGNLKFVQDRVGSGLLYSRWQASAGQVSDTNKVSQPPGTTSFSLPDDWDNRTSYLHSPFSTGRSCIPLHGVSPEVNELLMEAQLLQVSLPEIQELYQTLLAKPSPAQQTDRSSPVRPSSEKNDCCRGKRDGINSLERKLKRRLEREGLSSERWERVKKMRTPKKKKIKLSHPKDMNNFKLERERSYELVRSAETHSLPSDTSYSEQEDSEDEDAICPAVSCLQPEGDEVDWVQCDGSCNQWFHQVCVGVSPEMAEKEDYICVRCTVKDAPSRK
Method in brief: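 KDM5BDeltaAP (200nM final) preincubated 10 min with compound, then 12.5uM H3K4Me3, 25uM a-ketoglutarate, ascorbate, Fe(II), NAD+ and FDH added; 50mM HEPES pH 7.5, 0.01% Tween-20. NADH fluorescence (340/450 nm) change over 30 min, room temperature.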

[8] = system: Zika virus NS2B-NS3 protease; assay: Primary screen GU AMC qHTS for Zika virus inhibitors (AID 1347154);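 further: 0% = no-inhibitor control and -100% = no-enzyme control; nearly all actives have a fitted effect of over 70% in size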
Method in brief: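 Fluorogenic AMC-substrate cleavage by noncovalent NS2B-NS3 protease complex (25 nM, pH 8.0 Tris buffer with Tween 20) followed for 15 minutes at room temperature (~20% conversion). Percent inhibition from ex340/em450 signal change, fitted by 4-parameter Hill equation.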

[9] = system: Zika virus NS2B-NS3 protease (unlinked); assay: Optimization of GU AMC qHTS for Zika virus inhibitors: Unlinked NS2B-NS3 protease assay (AID 1347151); further: nearly all actives have a fitted effect of over 80% in size; further: potency means the concentration at half of the fitted maximal effect
Method in brief: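 Fluorescence gain (340/450 nm) over 15 min at room temperature, ~20% conversion, gave percent inhibition fitted to a 4-parameter Hill equation; enzyme was unlinked NS2B-NS3 (25 nM final), pH 8.0 Tris buffer.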

[10] = system: Zika virus NS2B-NS3 protease (unlinked complex); assay: Confirmatory screen GU AMC qHTS for Zika virus inhibitors (AID 1347153); further: nearly all actives have a fitted effect of over 70% in size; further: potency means the concentration at half of the fitted maximal effect;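 on activity, negative = inhibition: percent inhibition with 0% = no inhibitor control and 100% = no enzyme control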
Method in brief: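 Unlinked enzyme 25 nM, Tris pH 8.0/0.01% Tween 20; cpd 15 min RT, dark; + AMC substrate 10 µM (Km 18.3 µM); 340/450 nm read at t0 and 15 min; % inhibition → 4-param fit.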

[11] = Confirmatory screen NINDS Rhodamine qHTS for Zika virus inhibitors (AID 1347161); further: nearly all actives have a fitted effect of over 60% in size; further: potency means the concentration at half of the fitted maximal effect
Method in brief: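 Purified linked NS2B-NS3 protease (NS2B hydrophilic domain joined to NS3 protease by flexible linker), 25 nM in 10 mM Tris-HCl pH 8.0, 0.01% Tween 20. Compounds titrated, 15 min preincubation at room temperature; 1.5 microM Rhodamine110 substrate, FITC fluorescence change over 15 min.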

[12] = system: Zika virus NS2B-NS3 protease (linked); assay: 384 well plate NINDS AMC confirmatory qHTS for Zika virus inhibitors (AID 1347163);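 further: linked protease at 5 30 or 60 nM final depending on run; fluorescence of AMC released from Ac-VKTGKR-AMC peptide cleaved by the protease; top concentration of the series differs between compounds; 0% = no-inhibitor control and -100% = no-enzyme control; nearly all actives have a fitted effect of over 50% in size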
Method in brief: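 Linked NS2B-NS3 protease (final 5 nM, 30 nM or 60 nM) was preincubated with compounds (final up to 1 mM) for ~15 minutes. Ac-VKTGKR-AMC substrate (final 30 microM) then reacted for 25 minutes at room temperature in the dark. Fluorescence (ex 355/em 460 nm) was normalized to no-enzyme and no-inhibitor controls.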

[13] = system: Zika virus NS2B-NS3 protease (linked construct); assay: 384 well plate NINDS Rhodamine confirmatory qHTS for Zika virus inhibitors (AID 1347164);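 further: fluorescence from protease cleavage of Ac-LKRR-rhodamine 110 substrate; potency means the concentration at half of the fitted maximal effect; nearly all actives have a fitted effect of over 65% in size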
Method in brief: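 Fluorescence at 485/538 nm was measured 25 minutes after adding 10 microM Ac-LKRR-Rd substrate, in the dark at room temperature. The protease (5, 30 or 60 nM final) had been preincubated ~15 minutes with compound; aprotinin as control.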

[14] = HepG2 cells viability qHTS for Zika virus inhibitors (AID 1347168); further: on the % scale 0 is the no-effect control and ±100 the full control effect
Method in brief: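 Compounds were tested in concentration series on cells grown in DMEM containing 4% FBS. After 24 to 48 hours, cellular ATP was measured by luminescence with CellTiter Glo.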

[15] = system: Zika virus NS2B-NS3 protease (linked construct); assay: Confirmatory screen NINDS AMC qHTS for Zika virus inhibitors (AID 1347152);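 further: top concentration of the series differs between compounds; 0% = no-inhibitor control and -100% = no-enzyme control; nearly all actives have a fitted effect of over 70% in size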
Method in brief: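 IC50s from 4-parameter Hill fits of percent inhibition, based on AMC fluorescence gain (340/450 nm) over 15 min with 10 microM Bz-Nle-KRR-AMC. Enzyme: 1 nM linked NS2B-NS3 in Tris-HCl pH 8.0; 15-min compound preincubation.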

[16] = Tertiary RLuc qRT-PCR qHTS assay for Zika virus inhibitors (AID 1347169); further: top concentration of the series differs between compounds; on the % scale 0 is the no-effect control and ±100 the full control effect; nearly all actives have a fitted effect of over 55% in size
Method in brief: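 Orthogonal cell-based readout: luminescence measured 1-1.5 hrs after adding live-cell Renilla substrate to Vero cells that had been infected with ZIKV-RLuc (MOI 1-2) post-compound, incubated 48-72 hrs at 37 degrees C.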

Nc1ncnc2c1nc(Sc1ccc(Cl)cc1)n2[C@H]1OC2COP(=O)(O)O[C@@H]2C1O (some centres undefined)
inactive: Potency [1] | Potency [2] | outcome [3] | Potency [4] | Potency [5] | Potency [6] | activity, negative = inhibition [7] -0.0945%

CNc1cc(NS(=O)(=O)c2ccc(N)cc2)nc(NC)n1
inactive: Potency [1] | Potency [2] | outcome [3] | Potency [4] | Potency [5] | Potency [6] | Potency [8]

CCCCCCCCCC(=O)NC(CN1CCOCC1)[C@H](O)c1ccccc1 (some centres undefined)
inactive: Potency [1] | Potency [2] | outcome [3] | Potency [4] | Potency [5] | Potency [6] | Potency [9] | activity, negative = inhibition [7] -9.31%

Cn1c(=O)[nH]c2ncn(C)c2c1=O
inactive: Potency [1] | Potency [2] | outcome [3] | Potency [4] | Potency [5] | Potency [6] | Potency [8] | activity, negative = inhibition [7] -3.98%

C=CC1(C)CC(=O)C2(O)C(C)(O1)C(OC(C)=O)C(O)C1C(C)(C)CCC(O)C12C (centres undefined)
inactive: Potency [1] | Potency [2] | outcome [3] | Potency [4] | Potency [6] | Potency [9] | activity, negative = inhibition [7] -2.72%
active: Potency [5] 21.2 µM

COc1cccc(OC)c1OCCNCC1CSc2ccccc2O1 (centres undefined)
inactive: Potency [1] | Potency [2] | outcome [3] | Potency [4] | Potency [5] | Potency [9] | activity, negative = inhibition [7] -14.1%

CCN1C(=O)C=CC1=O
inactive: Potency [1] | Potency [2] | outcome [3] | Potency [4] | Potency [5] | Potency [9] | activity, negative = inhibition [7] -3.85%

COc1cc(/C=C(\C#N)C(=O)c2ccc(O)c(O)c2)cc(I)c1O
inactive: Potency [1] | Potency [2] | Potency [4] | Potency [5]
active: Potency [6] 50.1 µM

N=C(N)c1ccc(N)cc1
inactive: Potency [1] | Potency [2] | outcome [3] | Potency [4] | Potency [5] | Potency [9] | activity, negative = inhibition [7] -6.1%

COc1cc(/C=C(\C#N)C(=O)Nc2nnc(C(F)(F)F)s2)ccc1OCc1ccc(C(F)(F)F)cc1C(F)(F)F
inactive: Potency [1] | Potency [2] | outcome [3] | Potency [5] | Potency [12] | outcome [14]
active: Potency [6] 56.2 µM | Potency [9] 2.12 µM | Potency [10] 15.2 µM | Potency [11] 1.75 µM | Potency [13] 14.1 µM

CN1CCc2cc(Cl)c(O)cc2[C@@H](c2ccccc2)C1
inactive: Potency [1] | Potency [2] | outcome [3] | Potency [4] | Potency [5] | Potency [8] | activity, negative = inhibition [7] -3.21%

O=c1cc(O)cc(/C=C/c2ccc(O)c(O)c2)o1
active: Potency [6] 44.7 µM | Potency [9] 13.4 µM
inactive: Potency [1] | Potency [2] | Potency [4] | Potency [5]

O=[N+]([O-])c1cccc2cn[nH]c12
inactive: Potency [1] | Potency [2] | Potency [4] | Potency [5] | Potency [6] | Potency [9] | Potency [8] | activity, negative = inhibition [7] -3.93%

COc1ccc2c(c1)CCC1C2CC[C@@]2(C)C1CC[C@@H]2NCCCCCCN1C(=O)C=CC1=O (some centres undefined)
inactive: Potency [1] | Potency [2] | outcome [3] | Potency [5] | Potency [6] | Potency [9]

CC1CCN(CC[C@H]2CCCN2S(=O)(=O)c2cccc(O)c2)CC1
inactive: Potency [1] | Potency [2] | Potency [4] | Potency [5] | Potency [6] | Potency [9] | Potency [8] | activity, negative = inhibition [7] 1.65%

CN1CCCC1CCOC(C)(c1ccccc1)c1ccc(Cl)cc1 (centres undefined)
inactive: Potency [1] | Potency [2] | outcome [3] | Potency [4] | Potency [5] | Potency [9] | activity, negative = inhibition [7] -0.721%

CC(C)NC[C@H](O)COc1ccc(CC(N)=O)cc1
inactive: Potency [1] | Potency [2] | outcome [3] | Potency [4] | Potency [6] | Potency [9] | Potency [8] | activity, negative = inhibition [7] -2.87%

NCC(O)C1CCCCCCC1 (centres undefined)
inactive: Potency [1] | Potency [2] | outcome [3] | Potency [4] | Potency [5] | Potency [9] | activity, negative = inhibition [7] -4.79%

O=C(O)Cc1ccc(O)c(O)c1
active: Potency [6] 31.6 µM
inactive: Potency [1] | Potency [2] | Potency [4] | Potency [5] | Potency [9]

CN1C2CCC1CC(OC(c1ccccc1)c1ccccc1)C2 (centres undefined)
inactive: Potency [1] | Potency [2] | outcome [3] | Potency [4] | Potency [5] | Potency [9] | activity, negative = inhibition [7] -5.47%

COc1cc(CNC(=O)CCCCCCC(C)C)ccc1O
inactive: Potency [1] | Potency [2] | outcome [3] | Potency [4] | Potency [5] | activity, negative = inhibition [7] -17%

CN(C)C(=O)/N=N/C(=O)N(C)C
inactive: Potency [1] | Potency [2] | Potency [4] | Potency [5] | Potency [9]
active: Potency [6] 7.08 µM

c1ccc(C(NCc2cccnc2)(c2ccccc2)c2ccccc2)cc1
inactive: Potency [1] | Potency [2] | Potency [4] | Potency [5] | Potency [6] | Potency [9] | Potency [8] | activity, negative = inhibition [7] -13.8%

CC(N)(Cc1ccc(O)cc1)C(=O)O (centres undefined)
inactive: Potency [1] | Potency [2] | outcome [3] | Potency [4] | Potency [6] | Potency [9] | activity, negative = inhibition [7] 1.49%

COc1ccccc1N1CCN(CCCNc2c(C)c(=O)n(C)c(=O)n2C)CC1
inactive: Potency [1] | Potency [2] | outcome [3] | Potency [4] | Potency [5] | Potency [15] | Potency [10] | Potency [8] | Potency [11] | activity, negative = inhibition [7] -1.72% | outcome [14] | Potency [16]
